Data from PubChem BioAssay AID2013 (Sanford-Burnham Center for Chemical Genomics, 2009).
Where “and” joins values, the source holds several entries; their conditions need not be identical. Equal values may be shown once. About 370 (0.13%) of roughly 290,000 compounds were called active. The entries come from a sample that favours actives as a whole. Measured potencies and affinities stand elsewhere. A number with no mark means an inactive call.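 How the source made its calls: active means spots per cell inhibited over 60%, with over 100 cells counted and total cytoplasm intensity under 500,000; inconclusive means wells with under 100 cells, flagged as likely toxic; inactive means the rest.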

Target: G-protein coupled receptor 55 (Homo sapiens) (UniProt Q9Y2T6)
Sequence (Q9Y2T6 whole entry, looked up): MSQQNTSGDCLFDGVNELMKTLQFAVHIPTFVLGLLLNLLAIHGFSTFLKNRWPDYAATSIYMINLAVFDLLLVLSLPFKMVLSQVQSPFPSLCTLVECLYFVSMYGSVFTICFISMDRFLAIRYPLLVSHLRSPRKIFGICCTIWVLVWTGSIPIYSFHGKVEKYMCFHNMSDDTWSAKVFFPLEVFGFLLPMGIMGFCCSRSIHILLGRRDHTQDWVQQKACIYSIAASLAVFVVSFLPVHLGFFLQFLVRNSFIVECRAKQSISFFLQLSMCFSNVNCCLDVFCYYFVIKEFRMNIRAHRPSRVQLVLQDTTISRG
Experiment: GPR55 antagonists blocking LPI-driven arrestin recruitment, primary screen, imaging, U2OS, beta-arrestin-GFP, LPI agonist (AID 2013);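 further: U2OS cells stably carrying GPR55 and arrestin-GFP stimulated by 5 µM LPI near EC80; imaged beta-arrestin-GFP aggregate spots per cell after agonist stimulation; plate controls were LPI-stimulated DMSO wells for no effect and DMSO wells without LPI for full effect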
Conditions: U2OS GPR55 beta-arrestin-GFP translocation imaging, LPI antagonism; at 10 µM; stronger effect = higher value

Compound	inhibition
Cc1nnsc1Sc1ccccc1C(=O)O	-7.1%
CCCN1C2CCCC1CC(NC(=O)c1cc(OC)cc(OC)c1)C2 (centres undefined)	4.9%
O=C1NC(=O)/C(=C\c2cn(CC(=O)N3CCOCC3)c3ccccc23)S1	-3.8%
CC(C)c1nc(N2CCN(C(=O)c3ccco3)CC2)c2c3c(sc2n1)CCCC3	98.6%
Cc1cc(NC(=O)CSc2nnc(C)o2)no1	4.5%
O=C(CN(C(=O)CCC(=O)Nc1nccs1)c1ccc(F)cc1)NCC1CCCO1 (centres undefined)	15%
Cc1nc2ccc(S(=O)(=O)N3CCCCC3)cc2s1	-5.9%
CCCSC(=S)NC1CCS(=O)(=O)C1 (centres undefined)	1.1%
CC(=O)N1CCN(c2nc(C)nc3sc4c(c23)CCC(C)C4)CC1 (centres undefined)	22.1%
COCCn1nnnc1CN1C2CCCC1CC(NC(C)=O)C2 (centres undefined)	0.2%
COc1ccc(S(=O)(=O)N2CCCOC2CNC(=O)C(=O)NCc2ccccc2F)cc1C (centres undefined)	22%
CCN(CC(O)CON=C1c2ccccc2-c2ccccc21)S(=O)(=O)c1ccc(C)cc1 (centres undefined)	89.1% (active)
CCN(CC)S(=O)(=O)c1ccc(N2CCOCC2)c(NC(=O)COc2ccccc2C#N)c1	-13.6%
Cc1ccc(C)c(NC(=O)c2ccccc2O)c1	10.8%
c1ccc(-c2nc(-n3ccnc3)nc(-n3ccnc3)n2)cc1	4.8%
CN(CC(=O)NCc1ccccc1F)S(=O)(=O)c1ccc(Cl)cc1	3.3%
COc1cc(/C=C2/C(=O)NN(c3ccc(C)c(Cl)c3)C2=O)cc([N+](=O)[O-])c1O	2.2%
CS(=O)(=O)N(CC(O)CON=C1c2ccccc2-c2ccccc21)c1ccc(F)cc1 (centres undefined)	4.1%
COc1ccc2cc(C(=O)C3CCCN(C(=O)c4cc5nc(C)cc(C)n5n4)C3)ccc2c1 (centres undefined)	-6.7%
Nc1nc(C23CC4CC(CC(Cl)(C4)C2)C3)cs1	-9.3%
COc1ccc(N2CCN(C(=O)Cn3ncc4c([nH]c5ccccc54)c3=O)CC2)cc1	-7%
Clc1ccccc1OCCCn1ccnc1	-2.4%
COc1cc(/C=N/NC(=O)c2cccc3ccccc23)cc(OC)c1O	16.9%

Compound	inhibition
CC(/C=C\c1cccnc1)=C/C(=O)O	13.6% and 11.7%
O=C(CC12CC3CC(CC(C3)C1)C2)NCc1ccco1	11.3%
CC(=O)c1c(O)cc(O)cc1CC(=O)O	14.6%
CCSc1n[nH]c2nc3c(c(=O)n12)C1(CCCC1)Cc1ccccc1-3	10.3%
COC(=O)C1=C(C)N(Cc2cccnc2)C(=O)C1	-5.2%
CCOC(=O)c1c(C)[nH]c(C)c1S(=O)(=O)N(C)CC(=O)Nc1cccc(F)c1	8%
O=C(Nc1ccc2c(c1)OCCO2)NC1(C(F)(F)F)Oc2ccccc2O1	-14.5%
COc1ccc(OC)c(-n2c(C)cc(/C=C3\C(=N)N4N=C(CC(=O)N5CCOCC5)SC4=NC3=O)c2C)c1	21.8%
CC(C)(C)N(Cc1cc2ccccc2[nH]c1=O)C(=O)c1cccc([N+](=O)[O-])c1	-1.2%
O=C(CN1CCN(C(=O)c2ccco2)CC1)Nc1ccc(F)cc1F	10.4%
Cn1c(=O)c(C(=O)NCCc2ccccc2)c(O)c2ccccc21	11.2%
COc1ccc(S(=O)(=O)N(CC(=O)NCc2ccncc2)c2cc(C)cc(C)c2)cc1OC	14.3%
CCC(=O)NC(Nc1sc2c(c1C(=O)OC)CCC2)C(Cl)(Cl)Cl (centres undefined)	-15.1%
O=C(Nc1ccc(C(O)(C(F)(F)F)C(F)(F)F)cc1)c1ccc(Cl)c([N+](=O)[O-])c1	88.6% (active)
O=C(Cn1cnc2ccccc2c1=O)Nc1cccc(-c2nnc3n2CCCCC3)c1	-5.4%
Cn1c(=O)c2ccccc2n2c(CCl)nnc12	5.8%
CC(C)CCNCC(O)CON=C1c2ccccc2-c2ccccc21 (centres undefined)	35%
N#C/C(=C\c1ccccc1Br)C(=O)NC1CC1	-17.2%
COc1cc(C2c3c(oc4cc(C)c(C)cc4c3=O)C(=O)N2c2cc(C)ccn2)ccc1O (centres undefined)	2.8%
Cn1c(NC(=O)c2cc(-c3ccc4c(c3)OCO4)nc3ccccc23)cc(=O)n(C)c1=O	9.3%
CN(C)c1ccc(C2(c3ccc(N(C)C)cc3)OC(=O)c3cc(N)ccc32)cc1	6.1%
N#C/C(=C/c1cn[nH]c1-c1ccc(Br)cc1)C(=O)O	3%
Cc1ccc(S(=O)(=O)NCCc2nnc3ccc(SCC(=O)Nc4nc5ccccc5s4)nn23)cc1	-1.2%

Compound	inhibition
COc1ccc2[nH]c(=O)c(COC(=O)c3ccco3)cc2c1	-0.6%
CC(C)c1nnc(NC(=O)CCC(=O)NCc2ccccc2Cl)s1	13%
Cc1ccc(Cn2c(=N)n(CC(=O)c3ccc([N+](=O)[O-])cc3)c3ccccc32)cc1	44.2%
CCCN1C=CC(=CC=C(C#N)C#N)C=C1	52.4%
N#Cc1cccc(NC(=O)COC(=O)c2ccc3c(=O)n4c(nc3c2)CCC4)c1	3%
COC(=O)c1cccc(S(=O)(=O)N2CCC(c3nc4ccccc4o3)CC2)c1	4.8%
Cc1ccc(OCCCn2ccnc2)c([N+](=O)[O-])c1	11.8%
CC(=O)NS(=O)(=O)c1ccc(NC(=O)C(Sc2ccccc2)c2ccccc2)cc1 (centres undefined)	8%
CC(C)CCNC(=O)CN(Cc1ccc(F)cc1)C(=O)CCC(=O)Nc1ccccn1	4.6%
CCOC(=O)C(C)(C)N(Cc1cccc(C)c1)S(=O)(=O)c1cccc([N+](=O)[O-])c1	9.3%
COc1ccc(N(C(=O)c2ccncc2)S(=O)(=O)c2ccc(F)cc2)cc1	-6%
CN(C)/C=N/c1[nH]ncc1C#N	-2%
COc1ccc(-c2cn[nH]c2-c2ccc(OCC(=O)NN)cc2O)cc1OC	-2.6%
Cc1[nH]n(C(N)=S)c(=O)c1N=Nc1ccccc1C(F)(F)F	7.7%
COc1ccc(C(=O)OCC(=O)NC2CCCC2)c(OC)c1OC	3.7%
CC(=O)NC1=NC(=O)/C(=C/c2cn(C(C)=O)nc2-c2ccccc2)S1	100% (active)
Cc1cc(C)n2nc(-c3ccccc3)c(-c3ccccc3)c2n1	7.9%
COc1ccccc1-n1c(SCC(=O)Nc2cccc(C)c2)nc2c(c1=O)SCC2	0.7%
O=C(CSc1nnc(C2CCCCC2)n1Cc1ccccc1)NCc1ccco1	-1.4%
O=C(c1ccccc1)N1N=C(c2ccccc2)CC1c1ccccc1[N+](=O)[O-] (centres undefined)	4%
N#C/C(=C/c1ccc(N2CCOCC2)o1)C(=O)Nc1ccccc1	0.6%
COc1ccc(CCNC2=NCC(C)S2)cc1 (centres undefined)	6.5%
Cc1ccc(OCC(O)Cn2c(=N)n(Cc3ccccc3)c3ccccc32)cc1 (centres undefined)	13.1%

Compound	inhibition
COc1ccc(-n2cnnc2SCC(=O)Nc2ccc(C(N)=O)cc2)cc1	-2.8%
Cc1nnc(-c2cccc(Br)c2)c2cn(-c3cccc(Br)c3)nc12	1.6%
Cc1ccc(NC(=O)C2C3C=CC4(O3)C2C(=O)N(CCCN2CCCCC2)C4C(=O)NC2CCCCC2)cc1C (centres undefined)	1.2%
Cc1ccc(CNC(=O)c2nnn(CC(=O)Nc3cccc(C)c3C)c2N)cc1	18.1%
c1ccc(C(c2ccccn2)c2ccccn2)cc1	1.1%
Cc1ccnc(NC2(C(F)(F)F)N=C(c3ccccc3)NC2=O)c1 (centres undefined)	-6%
CC(C)(C)OC(=O)N1CCC(NC(=O)c2[nH]cnc2C(=O)N[C@@H](Cc2ccccc2)C(=O)OCc2ccccc2)CC1	41.8%
S=c1[nH]nc(-c2ccccc2)c2ccccc12	-20.4%
CC(/C=C/c1ccccc1)=N/NC(=O)C(O)c1ccccc1 (centres undefined)	0.5%
CCc1oc(C(=O)O)cc1COC	3.5%
CC1CN(C(=O)COC(=O)c2ccc(O)cc2)CC(C)O1 (centres undefined)	6.6%
O=C(N1CCOCC1)C1(c2ccc(Cl)cc2)CCCC1	44.4%
CCn1nc(C)c(/C=N/NC(=O)Cn2nnc(N)n2)c1C	-1.9%
Cc1[nH]nc(SCC(=O)N2CCCCC2)c1[N+](=O)[O-]	-23.3%
COc1ccc(C(OCC(O)CNCCc2ccccc2)c2ccc(OC)cc2)cc1 (centres undefined)	8.1%
COc1cc(S(=O)(=O)NC2CCCC2)c(OC)cc1Cl	-2.6%
O=C(Cn1c(=O)c2cccn2c2cccnc21)N1CCN(c2ccc(Cl)cc2)CC1	-2.4%
Cc1ccc(SCC(=O)N(C)C2CCS(=O)(=O)C2)cc1 (centres undefined)	-5.3%
COc1cc(CNCCO)cc(Cl)c1OCc1ccc(Cl)cc1Cl	83.3% (active)
CSc1ccccc1C(=O)NCc1cccnc1	-2.4%
